# Screens as filed in PubChem BioAssay.
# A selection: hits, their analogues and other compounds. The true share with any hit is near 5.4%.
# AHR act = activates the human aryl hydrocarbon receptor | activation, % at 5 µM | AID 2796 | P35869 | AHR-responsive luciferase reporter cells, luminescence | 2.5% of 320,000 active; in the data active = activation above about 47%
# Target sequence (P35869 whole entry, looked up): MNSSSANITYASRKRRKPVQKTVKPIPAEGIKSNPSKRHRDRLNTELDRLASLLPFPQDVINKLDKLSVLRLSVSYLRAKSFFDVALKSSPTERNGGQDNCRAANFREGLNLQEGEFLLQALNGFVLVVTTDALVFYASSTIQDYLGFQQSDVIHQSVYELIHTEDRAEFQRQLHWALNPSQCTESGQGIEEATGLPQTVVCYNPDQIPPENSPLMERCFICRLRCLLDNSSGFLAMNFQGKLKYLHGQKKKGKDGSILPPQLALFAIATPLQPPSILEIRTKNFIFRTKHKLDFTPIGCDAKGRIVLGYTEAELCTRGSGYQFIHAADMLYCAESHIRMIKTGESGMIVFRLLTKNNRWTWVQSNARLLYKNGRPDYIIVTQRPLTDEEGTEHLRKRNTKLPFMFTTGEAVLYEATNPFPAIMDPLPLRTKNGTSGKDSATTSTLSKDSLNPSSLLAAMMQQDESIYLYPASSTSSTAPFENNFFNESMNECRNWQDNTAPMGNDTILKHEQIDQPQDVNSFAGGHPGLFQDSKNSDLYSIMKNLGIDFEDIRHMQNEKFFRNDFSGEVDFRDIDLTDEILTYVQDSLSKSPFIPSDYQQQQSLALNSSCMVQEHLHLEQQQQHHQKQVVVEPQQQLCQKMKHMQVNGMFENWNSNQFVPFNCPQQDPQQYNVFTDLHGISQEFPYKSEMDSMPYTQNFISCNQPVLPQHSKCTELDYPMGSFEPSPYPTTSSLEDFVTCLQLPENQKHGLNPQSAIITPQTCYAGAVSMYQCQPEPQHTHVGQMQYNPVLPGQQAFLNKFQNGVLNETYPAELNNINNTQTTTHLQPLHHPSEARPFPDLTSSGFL
# HSF1 activator = increases HSF-1 driven luciferase reporter signal; NIH3T3-HGL HSF-1 luciferase reporter, MG132, 8 h; 100% = twice DMSO control signal; AID 504408; activation, % at 9 µM; 1.7% of 300,000 active;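 active = mean replicate activation of at least 50% with a set share of replicates each reaching 50%; inconclusive = only one of those two conditions met; inactive = mean below 50% and too few replicates reaching it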
# DAX1 inh = inhibitors of human orphan nuclear receptor DAX1 (NR0B1); 0.99% of 340,000 active; HEK293 Gal4-DAX1 luciferase reporter, luminescence; inhibition, % at 6.75 µM;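 active = inhibition above the mean over all tested compounds plus 3 SD, cut at about 4.2% in these data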;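 also: inhibition shows as a rise in luminescence from relieved DAX1 repression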
# HSF1 inh = HSF1 inhibition; NIH3T3-HGL HSE-luciferase, MG132-induced, luminescence 8 h; stronger effect = lower value; activity change, negative = inhibition, % at 7.5 µM (by protocol); 0.77% of 300,000 active;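 active = more than half of replicate wells show activity change below -50%, luminescence cut by over half; inconclusive = some wells, but at most half, below -50%; inactive = no replicate well below -50%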;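 also: luciferase reports HSF-1 transcriptional activity via heat shock element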
# FXN GAA850 act = increases GAA850 frataxin promoter reporter activity | 0.56% of 360,000 active | HEK293 lucGAA850 FXN promoter luciferase reporter, 24 h; percent of 10 µM SAHA response | activation, % at 6 µM;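 active = activation above the average of all compounds screened plus 3 SD, cutoff fixed separately per campaign, cut at about 7.5% in these data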
# AHR act cf = confirmation of human aryl hydrocarbon receptor activators | shares compounds with AHR act | human cells, AHR-responsive luciferase reporter, luminescence | activation, % at 9 µM | 87% of 2,300 active; in the data active = activation above about 49%;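 also: HepG2 hepatoma cells carrying a DRE-driven firefly luciferase reporter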
# PXR act counter = PXR activation, counter-screen for AHR activators | cell-based PXR reporter, luciferase luminescence | 88% of 2,300 active | activation, % at 11.6 µM | shares compounds with AHR act | AID 434939; in the data active = activation above about 11%;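 also: human hepatoma DPX-2 cells expressing full-length human PXR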
# A number is an active result; . = inactive; ? = inconclusive; / = no result given.
SMILES,AHR act,HSF1 activator,DAX1 inh,HSF1 inh,FXN GAA850 act,AHR act cf,PXR act counter
Cc1ccc(Nc2nc(N)c([N+](=O)[O-])c(N3CCOCC3)n2)cc1,81,.,.,.,.,77,22
Cc1ccc(OCC(=O)Nc2ccc(S(=O)(=O)N3CCOCC3)cc2)c(Br)c1,.,.,.,.,.,/,/
CCc1nnc(NC(=O)CSc2n[nH]c(-c3ccccc3O)n2)s1,.,.,.,.,.,/,/
Cc1ccc(C)c(N(CC(=O)NC2CCCC2)S(=O)(=O)c2ccccc2)c1,.,.,.,.,.,/,/
O=C(O)/C=C/S(=O)(=O)c1ccc2ccccc2c1,.,.,.,.,.,/,/
Cc1cc(C)cc(NC(=S)Nc2ccccn2)c1,91,.,.,.,.,112,27
COc1ccccc1N1CCN(/N=C/C=C\c2ccccc2[N+](=O)[O-])CC1,.,.,.,.,.,/,/
c1cc(-c2cccs2)nc(-c2cccs2)c1,96,.,.,.,.,84,16
CCCCC1=CC2=CC(=O)C(C)(OC(=O)c3cnc4ccccc4n3)C(=O)C2=CO1 (stereo unspecified),.,.,/,.,/,/,/
CC(C)(C)c1ccc(C(=O)NCCC(=O)NCc2cccs2)cc1,.,.,.,.,.,/,/
N#Cc1ccc(Cl)cc1NC(=O)CN1C(=O)C(=O)N(CCC2=CCCCC2)C1=O,/,/,.,/,.,/,/
Cc1cccc(NC(=S)N/N=C/c2c[nH]c3ccccc23)c1,135,?,.,.,.,87,19
Cc1cccc(Nc2nc(N)nc(CSc3nccc(C)n3)n2)c1,103,.,.,.,.,103,119
Cc1ccnc(NC(=O)c2cc(S(=O)(=O)NCc3ccccc3)ccc2C)c1,.,/,.,/,.,/,/
CN1CCN(C2=Nc3c(Cl)cc(Cl)c4cccc2c34)CC1,82,.,.,.,.,91,27
CC1CCCN(CCCNC(=O)c2cn(C)c3ccc(S(=O)(=O)N(C)C4CCCCC4)cc3c2=O)C1 (stereo unspecified),.,.,.,.,.,/,/
CNC(=O)c1sc2nc(-c3ccc(OC)cc3)cn2c1C,.,.,.,.,.,/,/
Clc1ccc(-n2nnc(-c3nccs3)n2)cc1Cl,116,.,.,.,.,84,33
CCOC(=O)N1CCc2c(sc3nc4n(c(=O)c23)N=C(c2ccc(OC)cc2)CS4)C1,.,.,.,.,.,/,/
CCn1c(C)cc(/C=C2\NC(=O)N(CC(=O)Nc3cccc(C)c3)C2=O)c1C,80,.,.,.,.,78,16
Cn1nc(-c2ccc(Cl)cc2)c2cc(C(=O)N3CCN(c4ccccc4)CC3)sc21,101,.,.,.,.,74,34
Cc1[nH]c2ccccc2c1/C=N/NC(=O)CNC(=O)Cc1ccccc1,.,.,.,.,.,/,/
COC(=O)c1ccccc1NC(=O)c1ccccc1OC,.,.,.,.,.,/,/
O=C(Nc1cc(Cl)ccc1-n1cncn1)c1cccs1,84,.,.,.,.,116,20
[O-][n+]1onc2c3cc(-c4ccccc4)nnc3ccc21,88,.,.,.,.,108,/
SMILES,AHR act,HSF1 activator,DAX1 inh,HSF1 inh,FXN GAA850 act,AHR act cf,PXR act counter
CC(C)NC(=O)C1(C)CCN1C(=O)C(c1ccccc1)c1ccccc1 (stereo unspecified),/,/,/,/,.,/,/
CN1CCC(N(C)C(=S)Nc2ccc(F)cc2)CC1,.,.,.,.,.,/,/
Cc1ccc(N(CC(=O)Nc2ccc3c(c2)OCCO3)S(=O)(=O)c2c(C)n[nH]c2C)cc1,.,.,.,.,.,/,/
CCCCC(=O)Nc1nc(C)c(-c2csc(Nc3cc(OC)ccc3OC)n2)s1,85,.,.,.,.,82,58
Cc1nn(-c2ccc(Cl)c(Cl)c2)c(=O)c2ccccc12,.,.,.,.,.,/,/
C=CCn1c(SCC(=O)N2CCCC2)nc2c([nH]c3ccccc32)c1=O,86,.,.,.,.,98,125
COc1ccc(S(=O)(=O)Nc2ccc3c(c2)C(=O)N([C@H](C)CO)C[C@H](C)[C@@H](CN(C)S(=O)(=O)c2cccs2)O3)cc1,.,/,.,/,.,/,/
O=C(c1cc(Br)c(Br)s1)N1CCN(c2ccccn2)CC1,.,.,.,.,.,/,/
Oc1c(C(c2ccccc2)N2CCc3ccccc3C2)sc2ncnn12 (stereo unspecified),89,.,.,.,.,86,40
Cc1cccc(Nc2nc(-c3ccc(F)c(C)c3)cs2)n1,95,67,5.4,.,.,134,34
C=CCn1c(O)c(N=Nc2ccccc2[N+](=O)[O-])c2ccccc21,/,/,.,/,.,/,/
CCCCCC(=O)Nc1nc(C)c(-c2csc(Nc3ccccc3OC)n2)s1,85,.,.,.,.,96,50
CCN1CCN(C(=O)CCn2c(=O)c3cccn3c3cccnc32)CC1,.,.,.,.,.,/,/
CC(=O)NC(Cc1ccccc1C)C(=O)NC1CCN(c2ncccc2[N+](=O)[O-])CC1 (stereo unspecified),.,.,/,.,/,/,/
Cc1[nH]c2ccccc2c1/C=N/NC(=O)Cc1cccs1,100,.,.,.,.,72,38
N#CC(C#N)=C1C=CC=CN1/C(=C\c1ccco1)C(=O)c1ccc(Cl)cc1,178,/,.,/,.,133,51
Cc1cc(C(=O)Nc2cccc([N+](=O)[O-])c2C)cs1,.,.,.,.,.,/,/
COc1ccccc1CN1CC(C(=O)N2CCOCC2)CCC1=O (stereo unspecified),.,.,.,.,.,/,/
CNC(=O)c1cc2c(-c3ccccc3)nn(C)c2s1,99,.,.,.,.,114,24
CCC(=O)NC(NC(=S)Nc1c(C)n(C)n(-c2ccccc2)c1=O)C(Cl)(Cl)Cl (stereo unspecified),.,.,.,.,.,/,/
CCN(CC)CCNC(=O)c1nn(-c2ccc(Cl)cc2)c2c1CCc1cc(OC)ccc1-2,/,.,.,.,.,/,/
Cc1cnc(CNC(=O)c2ccc3nc([C@@H]4O[C@H](CO)[C@H](O)[C@H](O)[C@H]4O)[nH]c3c2)cn1,/,/,/,/,.,/,/
COc1cccc(-c2nc(-c3ccc(Br)o3)no2)c1,86,.,5.4,.,.,136,28
COc1ccc2c(c1)CCC/C2=N/OC(=O)c1ccccc1OC,.,.,.,.,.,/,/
COc1ccccc1Cc1nc(-c2ccc(Br)o2)no1,119,.,.,.,.,113,43
CSCCC(NC(=O)c1ccccc1Br)C(=O)NNC(=O)C1COc2ccccc2O1 (stereo unspecified),/,/,.,/,.,/,/
N#Cc1cccc(-c2csc(C(O)(c3ccccc3)C(F)(F)F)n2)c1 (stereo unspecified),/,/,/,/,.,/,/
O=C(NCc1ccco1)Nc1cccc(-c2ccccc2)c1,/,/,.,/,.,/,/
O=c1c2ccccc2nc2c3ccccc3c(NCc3ccccn3)nn12,119,.,.,.,.,113,128
